# Shown is part of a subset that was picked to be rich in hits.
# KDM5B inhibitor: blocks human KDM5B histone demethylase activity. KDM5B demethylase, FDH-coupled NADH fluorescence (FDH is formaldehyde dehydrogenase). Potency, µM (titrated, usually from 57.7 µM), usual class: inhibitors. 220,000 compounds, 2.6% hits; active = well fitted inhibition curve with a large enough effect; note: 0% is about no effect; nearly all actives have a fitted effect of over 70% in size
#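 qHTS format, multiple compound concentrations. Buffer 50 mM HEPES pH 7.5/0.01% Tween-20; 200 nM KDM5BΔAP final; 10 min compound preincubation; substrate-mix levels 12.5 µM peptide, 25 µM α-KG, 0.25 mM NAD⁺; 30 min RT; ΔRFU.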
# An asterisk follows results filed as active; i = inactive; ! = not confirmed by another sample. Potency is the fitted concentration of half-maximal effect.
SMILES,KDM5B inhibitor
CCOc1ccc(C(=O)NC2CCCN(c3cc(-c4ccc(OC)cc4)[nH]n3)C2)cc1 (configuration not stated),i
Cn1nc(-c2ccc(N3CCOCC3)c([N+](=O)[O-])c2)c2ccccc2c1=O,i
CNC(=O)[C@@H]1CN(C(=O)c2ocnc2C)C[C@H]1COC,i
CCN(C(=O)/C=C/c1cccs1)C1CCCCC1,i
Cc1cccc(C)c1NC(=O)CNC(=O)CCc1ncc(-c2ccccc2F)o1,i
O=C(O)c1ccc(-c2ccc(F)cc2)cc1,i
CCc1ccc(CNc2ncncc2-c2nc(-c3ccccc3)no2)cc1,28.2µM*
COc1ccc(-c2noc(CSc3nc4ccccc4o3)n2)cc1OC,i
O=C(N[C@H](c1ccccn1)C1CC(O)C1)c1cc(=O)n(-c2ccccc2)[nH]1 (some centres not stated),i
O/N=c1/oc2cc3occ(-c4ccc(F)cc4)c3cc2c2c1CCC2,i
Cc1cc(C)cc(NC(=O)NCc2c(C)nn(C)c2C)c1,i
O=C(NCCc1noc(-c2cccnc2)n1)NC1CCCCC1,i
Cc1cc(-c2nc3ccncc3[nH]2)c(C)o1,31.6µM*!
Cc1ccc(OCC(=O)NCC2Cn3cccc3C(=O)N2C)cc1 (configuration not stated),i
COc1ccccc1CN1CCN(C/C=C/c2ccccc2)CC1,i
O=C(Nc1ccc(F)c(F)c1)c1cc2cc(Br)ccc2oc1=O,i
Cc1noc(C)c1-c1cc(-c2ccccc2O)cn2cncc12,i
Cc1ccc(/C=C/c2cc(C(=O)O)c3ccccc3n2)c(C)c1,i
C=CCN(Cc1cnc(-c2cccc(C)c2)nc1)Cc1ccccn1,22.4µM*
Cc1noc(C)c1-c1cc2c(cc(-c3ccccc3)n2C)c(N(C)C)n1,i
O=C(NCC1Cn2cccc2CN1Cc1ccccc1)c1ccc2cc[nH]c2c1 (configuration not stated),25.1µM*
Cc1ccc(Cl)cc1-n1nc(-c2c(C)nc3scc(CC(=O)NCC(C)C)n3c2=O)cc1C,22.4µM*
CN1c2cccnc2CN(Cc2ccc(OC(F)(F)F)cc2)CC[C@H]1CO,i
O=Cc1cc(Br)c2c(c1)OCCCO2,i
CC(C)n1cc(CN2CCC3(CC2)CC(C(=O)N2CCOCC2)N(C)C3)c2ccccc21 (configuration not stated),i
SMILES,KDM5B inhibitor
Cn1ccnc1-c1ccc(N2CCCC(CO)(CCOc3ccccc3)C2)nn1 (configuration not stated),31.6µM*
O=C(NCc1ccncc1)C1CCN(C(=O)c2ncn3c2COC(c2ccc(F)cc2)C3)CC1 (configuration not stated),i
O=C(Cc1ccc(F)cc1)N1CCC(c2nn(Cc3ccccc3)c(=O)[nH]2)CC1,i
CC(C)c1nnc(C2CN(C(=O)CC3CCCC3)CC23CCOCC3)o1 (configuration not stated),i
COc1cccc(-c2ccc3c(n2)c(=O)ncn3CC2CC2)c1,i
O=C(c1cccc(O)c1)N1CC=C(c2cnc3cnc(-c4ccccc4)cn23)CC1,28.2µM*
CCC(C)NC(=O)C(NC(=O)c1ccccc1F)C1CCN(C(=O)c2ccc(OC)cc2)CC1 (configuration not stated),i
CCc1ccc(Oc2ccc(C#N)c(C#N)c2)cc1,i
CC(=O)Nc1ccccc1C(=O)N1CCN(C(c2ccccc2)c2ccccc2)CC1,i
O=C(c1cc(-c2ccc(F)cc2)n[nH]1)N1CC2CC(C1)[C@H]1CCCC(=O)N1C2 (some centres not stated),i
O=C(N[C@H]1CCN2C(=O)c3cc(-c4ccccc4)ccc3NC(=O)[C@H]12)c1cnccn1,i
Cc1cc(Cl)ccc1OC(=O)/C(C#N)=C/c1ccc(Cl)cc1,i
Cc1occc1C(=O)Nc1ccc(SC2CCCC2)cc1,i
CC(=O)Nc1cccc(-c2cc(-c3c(C)noc3C)c3cncn3c2)c1,39.8µM*
CC(C)NC(=O)N1Cc2ccccc2OC2(CCN(C(=O)c3cccc4[nH]ccc34)CC2)C1,i
O=C(O)CCCC(=O)Nc1ccc(C(=O)N2CCCCCC2)cc1,i
CCCC(=O)NC1CCN(c2cnn(CC3CC3)c(=O)c2)CC1,i
CC(C)(CO)NCc1cc(=O)oc2cc3c(cc12)CCC3,i
Cc1c(-c2nsc(NC(=O)c3cccc(Cl)c3)n2)nnn1-c1cc(F)ccc1F,i
Cc1ccc(CNC(=O)c2ccc3c(c2)CN(Cc2cc(F)c(F)c(F)c2)CCO3)cc1,i
Fc1cc(F)cc(Cc2nc3nccc(-c4cc5ccccc5o4)n3n2)c1,i
CCC(=O)Nc1ccc2nnc(-c3ccc(C(=O)Nc4ccc5c(c4)OCCO5)cc3)n2c1,i
Cc1ccc(-c2noc(CNC(=O)c3ccccc3)n2)cc1,i
C=CCNC(=O)c1ccccc1NC(=O)c1cccc(C#N)c1,i
Nc1nc2c(c(C(=O)N[C@H](c3ccccn3)C3CC(O)C3)n1)CCCC2 (some centres not stated),28.2µM*
SMILES,KDM5B inhibitor
COc1ccccc1CN1CCc2nc(C(=O)Nc3cccc(C(F)(F)F)c3)oc2CC1,35.5µM*
CCN(CC)C(=O)c1cc(-c2ccc(C)s2)nc2ccccc12,i
CCOC(=O)N1CCN(C(=O)Cn2nc(-c3ccccc3F)ccc2=O)CC1,i
Cc1ccc(C(=O)Nc2c(-c3ccccc3)nc3ccccn23)cc1,i
Cc1c(OCC(=O)Nc2ccc(F)c(Cl)c2)c(=O)ccn1C,i
COc1ccc(-c2nc3c(c(=O)[nH]2)CCN(C(=O)COc2ccc(F)c(F)c2)C3)cc1,22.4µM*
O=C(Nc1ccc(Cl)nc1)c1cccn2nccc12,35.5µM*
O=C(NCCC1CCCCC1)c1ccc2nccn2c1,28.2µM*
CN1C[C@@H](NC(=O)c2ccc(F)cc2)C[C@H]1c1nc(-c2ccc3c(c2)OCO3)no1,i
Fc1ccc(-c2nnc3ccc(Nc4ccc(N5CCOCC5)cc4)nn23)nc1,i
CC1(C(=O)NC2COC2)CN(Cc2ccccc2)Cc2ccc(Nc3ccccc3)nc21 (configuration not stated),35.5µM*
CCC(CO)Nc1ncnc2c1CN(C1CCCNCC1)C(=O)CN2C (configuration not stated),i
CCCCN(C)C(=O)c1cccc2c(C)c(C)[nH]c12,i
O=C1NC2(CCN(C(=O)c3cccnc3)CC2)COc2ccccc21,i
CN(C)C(=O)COC(=O)c1ccc2ccccc2n1,i
CC1CC(=O)Nc2cc(S(=O)(=O)N3CCN(c4ccccc4F)CC3)ccc2S1 (configuration not stated),i
Cc1nc2scc(CC(=O)NCC(C)C)n2c(=O)c1-c1cc(C)n(-c2ccc(C(C)C)cc2)n1,28.2µM*
Cc1noc(C)c1-c1cc2cc(CN(C)C)oc2c(NC(C)C)n1,i
Cc1ccc(CCCCCCCCCCCC(=O)O)cc1,i
O=C(NC1CCCc2c1[nH]c1ccccc21)c1ccncc1 (configuration not stated),i
CN(Cc1ccccc1N1CCCCC1)C(=O)c1cccc(S(=O)(=O)N2CCOCC2)c1,i
CCn1cc(-c2nc3c([nH]2)CC(C)(C)CNC3=O)cn1,i
COCCNC(=O)c1nc(-c2ccccc2)c2ccccn12,i
O=C(NC1CCN(Cc2ccccc2)C1)c1c[nH]c2ccccc12 (configuration not stated),i
O=C(c1ccc(Cl)cc1)N1CCC([C@@H]2CNC[C@H]2CO)CC1,i
